Experimental data: PubChem BioAssay (Tox21)
Results filed as inconclusive are left out. Entries that show only a call come without a potency. Activity calls are given as the source filed them. Unless noted, calls follow the shape of the dose curve; as a rule, active = well fitted curve in the direction sought with a large enough effect in the repeat runs; inconclusive = weak or mixed curves; inactive = no such curve, though single readings can be large; an effect the other way counts as inactive or inconclusive.

Assays:
[1] = qHTS assay to identify small molecule antagonists of the glucocorticoid receptor (GR) signaling pathway - cell viability counter screen (AID 720693); also: nearly all actives have a fitted effect of over 55% in size; also: potency is read from the fitted curve at half-maximal effect
[2] = qHTS assay for identifying genotoxic compounds that show differential cytotoxicity against isogenic chicken DT40 cell lines with known DNA damage response pathways - wild type cell line (AID 743012); also: nearly all actives have a fitted effect of over 60% in size; also: potency is read from the fitted curve at half-maximal effect
Procedure, shortened: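 First, wild type DT40 cells were plated at 300 per well and equilibrated about 0.5 h at 37 C/5% CO2. Next, compounds in DMSO were added and exposure lasted 40 h. Finally, CellTiter-Glo was added for 30 min at room temperature and luminescence recorded.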

[3] = qHTS assay for identifying genotoxic compounds that show differential cytotoxicity against isogenic chicken DT40 cell lines with known DNA damage response pathways - Rev3 mutant cell line (AID 743014); also: nearly all actives have a fitted effect of over 55% in size; also: potency is read from the fitted curve at half-maximal effect
[4] = qHTS assay for identifying genotoxic compounds that show differential cytotoxicity against isogenic chicken DT40 cell lines with known DNA damage response pathways - Rad54/Ku70 mutant cell line (AID 743015); also: nearly all actives have a fitted effect of over 60% in size; also: potency is read from the fitted curve at half-maximal effect
[5] = qHTS assay to identify small molecule antagonists of the androgen receptor (AR) signaling pathway - cell viability counter screen (AID 743033; also: nearly all actives have a fitted effect of over 45% in size; also: potency is read from the fitted curve at half-maximal effect)
[6] = target: Androgen receptor (Homo sapiens) (UniProt P10275); assay: qHTS assay to identify small molecule antagonists of the androgen receptor (AR) signaling pathway (AID 743035; active = well fitted inhibition curve with a large enough effect in the signal ratio in the repeat runs, not every such curve was filed as active; the % refers to the signal ratio; also: potency is read from the fitted curve at half-maximal effect)
Procedure, shortened: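 Beta-lactamase FRET read (2 h RT incubation with LiveBLAzer B/G) following 16 h of compound plus R1881 treatment of AR-UAS-bla HEK293 cells, which had been pre-incubated 4 h at 37C.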

[7] = target: Androgen receptor (Homo sapiens) (UniProt P10275); assay: qHTS assay to identify small molecule agonists of the androgen receptor (AR) signaling pathway using the MDA cell line (AID 743040; also: nearly all actives have a fitted effect of over 20% in size)
Procedure, shortened: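 After a 5 h incubation at 37C and 0% CO2, MDA-kb2 reporter cells were dosed with compounds in DMSO and kept 16 h under the same conditions. Luciferase activity was then read as luminescence with ONE-Glo.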

[8] = target: Androgen receptor (Homo sapiens) (UniProt P10275); assay: qHTS assay to identify small molecule antagonists of the androgen receptor (AR) signaling pathway using the MDA cell line (AID 743042; also: nearly all actives have a fitted effect of over 55% in size; also: potency is read from the fitted curve at half-maximal effect)
Procedure, shortened: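 Antagonist mode: compounds plus R1881 agonist added to MDA-kb2 AR-luc cells, incubated 16 h at 37C. Luciferase reporter luminescence quantified, with multiplexed CellTiter-Fluor readout for cell viability.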

[9] = qHTS assay to identify small molecule antagonists of the thyroid receptor (TR) signaling pathway - cell viability counter screen (AID 743064); also: nearly all actives have a fitted effect of over 50% in size; also: potency is read from the fitted curve at half-maximal effect
Procedure, shortened: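 Compounds were tested on GH3.TRE-Luc cells in the presence of T3 at 1 nM final. Following 23.5 h at 37 °C, cell viability was quantified by CellTiter-Fluor.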

[10] = qHTS assay to identify small molecule antagonists of the thyroid receptor (TR) signaling pathway (AID 743065); also: nearly all actives have a fitted effect of over 55% in size; also: potency is read from the fitted curve at half-maximal effect
Procedure, shortened: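 Antagonism measured as loss of luciferase signal in GH3 cells stably carrying a TRE-luciferase reporter, co-treated with compound and T3 (1 nM final) for 23.5 h at 37 C. Viability was read in the same well by CellTiter-Fluor.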

[11] = target: Estrogen receptor (Homo sapiens) (UniProt P03372); assay: qHTS assay to identify small molecule agonists of the estrogen receptor alpha (ER-alpha) signaling pathway (AID 743075; calls by dose curve)
[12] = qHTS assay to identify small molecule antagonists of the androgen receptor (AR) signaling pathway using the MDA cell line - cell viability counter screen (AID 743041; also: nearly all actives have a fitted effect of over 45% in size; also: potency is read from the fitted curve at half-maximal effect)
Procedure, shortened: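 R1881-driven MDA-kb2 AR-luc cells, 3,000/well, were dosed with library compounds for 16 h; cell health came from CellTiter-Fluor fluorescence in the reporter wells.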

[13] = system: thyroid hormone receptor (rat, GH3 cells); assay: qHTS assay to identify small molecule agonists of the thyroid receptor (TR) signaling pathway (AID 743066; calls by dose curve)
[14] = target: Estrogen receptor (Homo sapiens) (UniProt P03372); assay: qHTS assay to identify small molecule antagonists of the estrogen receptor alpha (ER-alpha) signaling pathway (AID 743069; active = well fitted curve in the direction sought with a large enough effect in the signal ratio in the repeat runs, not every such curve was filed as active; the % refers to the signal ratio; also: potency is read from the fitted curve at half-maximal effect)
Procedure, shortened: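 Compound effects are measured against 17beta-estradiol stimulation in HEK293 cells with a UAS-controlled beta-lactamase reporter for ER-alpha. Exposure lasts 18 hr at 37C; LiveBLAzer B/G FRET substrate follows for 2 hr at room temperature.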

[15] = qHTS assay to identify small molecule antagonists of the estrogen receptor alpha (ER-alpha) signaling pathway - cell viability counter screen (AID 743074; calls by dose curve;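 also: HEK293 cells carrying ER-alpha-UAS-bla reporter stimulated with 17beta-estradiol; nearly all actives have a fitted effect of over 45% in size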; also: potency is read from the fitted curve at half-maximal effect)
[16] = target: Estrogen receptor (Homo sapiens) (UniProt P03372); assay: qHTS assay to identify small molecule agonists of the estrogen receptor alpha (ER-alpha) signaling pathway using the BG1 cell line (AID 743079); details: BG1Luc4E2 cells, ERE-luciferase agonist, 22 h; activation: at 70.3 µM (top of the series); also: nearly all actives have a fitted effect of over 20% in size; also: potency is read from the fitted curve at half-maximal effect
[17] = qHTS assay to identify small molecule antagonists of the estrogen receptor alpha (ER-alpha) signaling pathway using the BG1 cell line (AID 743080; calls by dose curve; also: nearly all actives have a fitted effect of over 25% in size)
Procedure, shortened: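 Antagonist mode: compounds in DMSO were pinned onto BG1-Luc-4E2 cells alongside 17beta-estradiol agonist, incubated 21.5 h, and ERE-driven luciferase measured with ONE-Glo. Cytotoxicity was multiplexed using CellTiter-Fluor fluorescence.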

[18] = qHTS assay to identify small molecule antagonists of the estrogen receptor alpha (ER-alpha) signaling pathway using the BG1 cell line - cell viability counter screen (AID 743081);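 also: compound given together with 17beta-estradiol as the ER stimulus; nearly all actives have a fitted effect of over 45% in size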; also: potency is read from the fitted curve at half-maximal effect
[19] = target: Aromatase (Homo sapiens) (UniProt P11511); assay: qHTS assay to identify aromatase inhibitors (AID 743083); also: nearly all actives have a fitted effect of over 55% in size; also: potency is read from the fitted curve at half-maximal effect
Aromatase (Homo sapiens), sequence (P11511 whole entry, looked up): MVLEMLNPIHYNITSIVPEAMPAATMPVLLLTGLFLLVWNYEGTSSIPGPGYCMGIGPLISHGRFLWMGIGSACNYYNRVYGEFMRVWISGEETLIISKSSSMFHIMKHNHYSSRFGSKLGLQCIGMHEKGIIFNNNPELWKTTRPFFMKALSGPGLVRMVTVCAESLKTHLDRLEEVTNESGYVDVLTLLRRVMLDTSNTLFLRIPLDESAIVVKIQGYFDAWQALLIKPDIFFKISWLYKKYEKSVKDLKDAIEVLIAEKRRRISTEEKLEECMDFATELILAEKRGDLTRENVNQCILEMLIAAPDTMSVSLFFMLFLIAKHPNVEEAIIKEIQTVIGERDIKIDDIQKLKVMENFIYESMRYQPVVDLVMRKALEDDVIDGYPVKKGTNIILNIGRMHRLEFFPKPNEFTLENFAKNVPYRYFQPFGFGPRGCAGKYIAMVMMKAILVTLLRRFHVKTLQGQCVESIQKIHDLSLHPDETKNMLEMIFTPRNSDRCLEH

Estrogen receptor (Homo sapiens), sequence (P03372 whole entry, looked up): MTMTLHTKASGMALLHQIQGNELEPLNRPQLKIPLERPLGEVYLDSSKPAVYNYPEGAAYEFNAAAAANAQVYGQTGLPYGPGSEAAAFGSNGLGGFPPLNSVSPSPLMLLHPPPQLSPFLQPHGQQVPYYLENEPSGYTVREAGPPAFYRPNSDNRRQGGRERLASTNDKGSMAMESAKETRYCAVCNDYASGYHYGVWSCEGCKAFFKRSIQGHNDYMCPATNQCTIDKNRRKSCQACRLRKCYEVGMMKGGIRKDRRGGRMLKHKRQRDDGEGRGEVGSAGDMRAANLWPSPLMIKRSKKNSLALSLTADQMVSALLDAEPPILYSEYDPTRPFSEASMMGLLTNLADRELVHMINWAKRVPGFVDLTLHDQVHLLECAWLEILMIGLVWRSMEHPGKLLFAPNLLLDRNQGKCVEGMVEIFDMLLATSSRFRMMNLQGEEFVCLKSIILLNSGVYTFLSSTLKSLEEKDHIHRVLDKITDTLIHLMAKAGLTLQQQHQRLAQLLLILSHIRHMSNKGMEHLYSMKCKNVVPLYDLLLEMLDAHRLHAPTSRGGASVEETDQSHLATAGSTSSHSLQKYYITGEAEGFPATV
Androgen receptor (Homo sapiens), sequence (P10275 whole entry, looked up): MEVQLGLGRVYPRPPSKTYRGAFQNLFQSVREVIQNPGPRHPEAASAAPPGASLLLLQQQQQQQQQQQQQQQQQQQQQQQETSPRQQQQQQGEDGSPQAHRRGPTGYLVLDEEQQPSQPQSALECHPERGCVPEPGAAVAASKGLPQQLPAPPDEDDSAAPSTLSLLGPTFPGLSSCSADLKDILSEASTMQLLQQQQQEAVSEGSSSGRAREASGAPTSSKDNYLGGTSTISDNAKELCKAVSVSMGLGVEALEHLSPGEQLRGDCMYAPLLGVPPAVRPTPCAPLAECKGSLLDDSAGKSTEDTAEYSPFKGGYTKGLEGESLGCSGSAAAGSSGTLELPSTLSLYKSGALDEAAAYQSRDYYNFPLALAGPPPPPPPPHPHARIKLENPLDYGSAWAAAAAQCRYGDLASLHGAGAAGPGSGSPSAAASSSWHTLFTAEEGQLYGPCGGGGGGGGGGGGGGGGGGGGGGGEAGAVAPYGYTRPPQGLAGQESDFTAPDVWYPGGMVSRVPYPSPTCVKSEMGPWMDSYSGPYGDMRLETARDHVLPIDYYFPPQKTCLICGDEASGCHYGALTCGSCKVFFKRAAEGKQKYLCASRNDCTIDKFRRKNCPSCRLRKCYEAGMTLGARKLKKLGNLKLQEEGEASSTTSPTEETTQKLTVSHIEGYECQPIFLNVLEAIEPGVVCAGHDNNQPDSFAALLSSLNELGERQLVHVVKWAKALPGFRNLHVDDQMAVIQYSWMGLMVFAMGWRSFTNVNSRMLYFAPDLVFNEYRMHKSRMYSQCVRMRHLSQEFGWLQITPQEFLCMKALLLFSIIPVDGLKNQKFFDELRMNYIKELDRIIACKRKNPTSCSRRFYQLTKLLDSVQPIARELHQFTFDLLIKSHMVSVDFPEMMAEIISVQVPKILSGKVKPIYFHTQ

| SMILES | Potency [1] | Potency [2] | Potency [3] | Potency [4] | Potency [5] | Potency [6] | outcome [7] | Potency [8] | Potency [9] | Potency [10] | Potency [11] | Potency [12] | Potency [13] | Potency [14] | Potency [15] | Potency [16] | Potency [17] | Potency [18] | Potency [19] |
| --- | --- | --- | --- | --- | --- | --- | --- | --- | --- | --- | --- | --- | --- | --- | --- | --- | --- | --- | --- |
| CCC(OC(C)=O)C(CC(C)NC)(c1ccccc1)c1ccccc1 (centres undefined) | inactive | 7.76 µM (active) | 15.5 µM (active) | 15.5 µM (active) | inactive | 49.4 µM (active) | inactive | 21.9 µM (active) | 19.5 µM (active) | 19.5 µM (active) | inactive | – | – | – | – | – | – | – | – |
| O=P(Cl)(Cl)Cl | inactive | inactive | inactive | inactive | inactive | – | – | – | inactive | inactive | inactive | inactive | inactive | inactive | inactive | inactive | inactive | inactive | inactive |
| Oc1ccc2[nH]cc(CCCCN3CC=C(c4ccccc4)CC3)c2c1 | inactive | 5.96 µM (active) | 5.96 µM (active) | 7.5 µM (active) | inactive | – | – | – | 8.41 µM (active) | 11.9 µM (active) | – | inactive | inactive | – | inactive | – | – | – | inactive |
| CCCC[N+]1(C)CCCC1 (tested in a mixture with another compound) | inactive | inactive | inactive | inactive | inactive | – | – | – | inactive | inactive | – | inactive | inactive | – | inactive | – | – | inactive | inactive |
| O=C(O)[C@H](O)[C@@H](O)C(=O)O | inactive | inactive | inactive | inactive | inactive | – | – | – | inactive | – | inactive | inactive | inactive | inactive | inactive | inactive | inactive | inactive | inactive |
| CCNc1nc(NC(C)C(C)C)nc(SC)n1 (centres undefined) | inactive | 38.6 µM (active) | 34.4 µM (active) | 61.1 µM (active) | inactive | – | – | – | inactive | inactive | inactive | inactive | inactive | inactive | inactive | inactive | inactive | inactive | inactive |
| CCCCCCC[CH2][Sn]([Cl])([Cl])[CH2]CCCCCCC | 54.9 µM (active) | inactive | inactive | inactive | inactive | 21.9 µM (active) | inactive | inactive | – | 54.4 µM (active) | – | inactive | inactive | – | 24.5 µM (active) | – | – | inactive | – |
| Cc1cc(C2CC2)nc(Nc2ccccc2)n1 | inactive | 24.3 µM (active) | 30.6 µM (active) | 24.3 µM (active) | – | – | – | – | – | 54.5 µM (active) | inactive | – | inactive | – | inactive | 9.69 µM (active) | – | – | inactive |
| CC[C@H](C)[C@H]1O[C@]2(C=C[C@@H]1C)C[C@@H]1C[C@@H](C/C=C(\C)[C@@H](O[C@H]3C[C@H](OC)[C@@H](O[C@H]4C[C@H](OC)[C@@H](NC)[C@H](C)O4)[C@H](C)O3)[C@@H](C)/C=C/C=C3\CO[C@@H]4[C@H](O)C(C)=C[C@@H](C(=O)O1)[C@]34O)O2 | 12.3 µM (active) | 0.686 µM (active) | 0.686 µM (active) | 0.864 µM (active) | 2.19 µM (active) | – | – | – | 1.22 µM (active) | – | – | 21.7 µM (active) | – | 30.9 µM [cytotoxic] (active) | 13.8 µM (active) | – | – | 30.6 µM (active) | 4.86 µM (active) |
| CC(=O)[O-].CC(=O)[O-].O.O.[Zn+2] | inactive | inactive | inactive | inactive | inactive | – | – | – | inactive | – | – | inactive | inactive | – | – | – | – | inactive | inactive |
| CCC(C)Nc1c([N+](=O)[O-])cc(C(C)(C)C)cc1[N+](=O)[O-] (centres undefined) | inactive | inactive | inactive | inactive | inactive | – | – | – | – | – | inactive | inactive | – | inactive | inactive | 61.1 µM (active) | inactive | inactive | inactive |
| C#CC1(O)CCCCC1 | inactive | inactive | inactive | inactive | inactive | – | – | – | inactive | inactive | – | – | inactive | – | inactive | – | – | inactive | inactive |
| CCN(CC)Cc1nccn1-c1ccc([N+](=O)[O-])cc1C(=O)c1ccccc1Cl | inactive | 29.8 µM (active) | 29.8 µM (active) | – | inactive | – | – | – | – | – | – | inactive | inactive | – | inactive | – | – | – | – |
| CN=C=O | inactive | inactive | inactive | inactive | inactive | – | – | – | – | inactive | – | inactive | inactive | – | inactive | – | – | inactive | inactive |
| N#CCCl | inactive | inactive | inactive | inactive | inactive | – | – | – | inactive | inactive | – | – | inactive | inactive | inactive | 28.4 µM (active) | inactive | inactive | inactive |
| O.O.O.O.O.O.O.O=S(=O)([O-])[O-].[Co+2] | inactive | inactive | inactive | inactive | inactive | – | – | – | inactive | – | – | – | – | – | – | – | – | inactive | inactive |
| Clc1cc(Cl)c(-c2cc(Cl)c(Cl)cc2Cl)cc1Cl | inactive | inactive | inactive | inactive | inactive | – | – | – | – | – | – | inactive | inactive | – | inactive | – | – | inactive | inactive |
| ClC(Cl)C(Cl)(Cl)Cl | inactive | inactive | inactive | inactive | inactive | – | – | – | – | inactive | inactive | inactive | inactive | inactive | inactive | inactive | inactive | inactive | inactive |
